For some assays here: Results with a measured potency or affinity are listed apart. Calls of active or inactive are those of the source.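 How the source made its calls, unless noted: active means luciferase signal above three times the same-plate solvent-only control wells; inactive means the rest.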
Columns and labels:
[1] = molecular target: NAD(+) hydrolase SARM1 (Homo sapiens) (UniProt Q6SZW1); assay: SARM1 TIR NADase inhibitors, cell lysate, NAD-Glo luminescence (AID 1508614;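 active means compound whose remaining NAD level is above about 45 nM, limit read from the data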); conditions: SAM-TIR HEK293T lysate NADase, at 1 µM, stronger effect = higher value
[2] = molecular target: Mitogen-activated protein kinase 7 (Homo sapiens) (UniProt Q13164); assay: ERK5 transactivation activators in reporter cells, primary screen, cell-based, HTS (AID 1508626); conditions: HeLa Gal4-ERK5 transactivation, 18 h, at 5 µM, stronger effect = higher value;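 further: luciferase driven by Gal4-ERK5 fusion binding five Gal4 sites before minimal TATA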
[3] = polyglutamine-triggered caspase-3 activation inhibitors, cell-based (AID 1583); conditions: polyglutamine-induced caspase-3 activation, cell assay; stronger effect = higher value;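 tested at 10 µM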
[4] = suppressors of polyQ aggregation in yeast, 75Q-TubU reporter (AID 1593); conditions: Yeast 75Q polyglutamine aggregation reporter
[5] = rescue of polyQ-huntingtin neuronal dysfunction in worms, whole organism, C. elegans mechanosensory neurons, N-terminal huntingtin (AID 1599); conditions: touch response, stronger effect = higher value
[6] = inhibitors of mitochondrial cytochrome c release, biochemical, purified mitochondria (AID 1603); conditions: stronger effect = lower value;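 further: mouse liver mitochondria challenged with calcium chloride; signal normalized to the plate average as 100%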
[7] = inhibitors of polyQ protein aggregation (AID 1604); conditions: polyglutamine-induced protein aggregation inhibition assay; stronger effect = higher value; tested at 2.5 µM
[8] = enhancers of glutamate uptake in motor neurons, MN-1 cell line (AID 1612); conditions: MN-1 motor neuron cells, stronger effect = higher value;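 further: tested at 1 µM final; 0% = mean of DMSO vehicle wells on each plate; positive means more glutamate uptake than control and negative means less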
[9] = reducers of polyQ inclusions in PC12 cells, cell-based, NGF-treated PC12, GFPQ80 (AID 1614); conditions: PC12 NGF-treated GFP-polyQ80 inclusion reduction;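 further: lower means fewer inclusions and 0 means no inclusions at all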
[10] = suppressors of polyglutamine aggregation in yeast, 75Q-TubH (AID 1616); conditions: S. cerevisiae 75Q-TubH polyglutamine aggregation suppression; stronger effect = higher value

Mitogen-activated protein kinase 7 (Homo sapiens), sequence (Q13164 whole entry, looked up, the tested form may be a part): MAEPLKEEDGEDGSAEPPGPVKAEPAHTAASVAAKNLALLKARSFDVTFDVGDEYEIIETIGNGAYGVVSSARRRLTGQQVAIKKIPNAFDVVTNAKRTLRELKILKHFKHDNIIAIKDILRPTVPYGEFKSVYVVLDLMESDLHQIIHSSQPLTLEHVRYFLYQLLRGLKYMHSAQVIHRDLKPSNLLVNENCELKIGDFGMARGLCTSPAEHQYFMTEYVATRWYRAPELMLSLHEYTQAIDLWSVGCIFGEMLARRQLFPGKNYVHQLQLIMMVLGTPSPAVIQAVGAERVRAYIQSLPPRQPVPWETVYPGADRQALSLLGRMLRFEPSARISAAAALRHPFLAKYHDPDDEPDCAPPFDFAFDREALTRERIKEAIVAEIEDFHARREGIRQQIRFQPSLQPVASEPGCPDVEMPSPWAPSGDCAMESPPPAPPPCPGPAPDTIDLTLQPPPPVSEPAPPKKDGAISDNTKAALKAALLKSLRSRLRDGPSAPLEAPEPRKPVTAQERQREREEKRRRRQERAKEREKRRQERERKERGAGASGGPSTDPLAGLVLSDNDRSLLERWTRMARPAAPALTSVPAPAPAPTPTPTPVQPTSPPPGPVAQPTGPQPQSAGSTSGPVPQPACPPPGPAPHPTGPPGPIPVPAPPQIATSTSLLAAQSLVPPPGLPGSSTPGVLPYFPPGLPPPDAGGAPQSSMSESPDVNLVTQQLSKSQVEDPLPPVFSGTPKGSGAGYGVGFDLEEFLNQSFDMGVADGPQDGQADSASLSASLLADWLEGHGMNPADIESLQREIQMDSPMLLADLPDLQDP
NAD(+) hydrolase SARM1 (Homo sapiens), sequence (Q6SZW1 whole entry, looked up, the tested form may be a part): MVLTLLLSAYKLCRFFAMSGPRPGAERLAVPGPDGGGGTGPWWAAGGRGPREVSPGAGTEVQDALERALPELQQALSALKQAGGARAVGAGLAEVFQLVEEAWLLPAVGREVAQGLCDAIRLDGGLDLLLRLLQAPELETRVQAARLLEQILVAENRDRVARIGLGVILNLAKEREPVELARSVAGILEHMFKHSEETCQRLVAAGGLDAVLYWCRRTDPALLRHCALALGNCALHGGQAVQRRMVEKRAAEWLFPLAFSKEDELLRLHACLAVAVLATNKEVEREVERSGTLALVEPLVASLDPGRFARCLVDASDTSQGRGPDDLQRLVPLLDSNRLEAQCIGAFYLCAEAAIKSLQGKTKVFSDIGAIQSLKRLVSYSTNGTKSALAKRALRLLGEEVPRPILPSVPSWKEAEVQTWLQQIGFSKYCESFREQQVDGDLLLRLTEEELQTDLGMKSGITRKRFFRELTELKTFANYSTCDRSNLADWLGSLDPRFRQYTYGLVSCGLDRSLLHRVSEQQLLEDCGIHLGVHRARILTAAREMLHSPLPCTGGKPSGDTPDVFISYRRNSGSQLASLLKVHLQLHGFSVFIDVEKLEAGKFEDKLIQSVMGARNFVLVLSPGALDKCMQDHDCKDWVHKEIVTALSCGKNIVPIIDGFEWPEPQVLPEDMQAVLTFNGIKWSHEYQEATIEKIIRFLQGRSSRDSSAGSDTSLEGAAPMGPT

Row | Compound | remaining NAD [1] | luciferase signal [2] | inhibition [3] [%] | score [4] | rescue above control [5] | cytochrome c release ratio [6] | inhibition of aggregation [7] [%] | glutamate uptake change [8] [%] | inclusion score [9] | aggregation suppression score [10]
1 | CO[C@H]1C[C@@H]2CC[C@@H](C)[C@@](O)(O2)C(=O)C(=O)N2CCCC[C@H]2C(=O)O[C@H]([C@H](C)C[C@@H]2CC[C@@H](O)[C@H](OC)C2)CC(=O)[C@H](C)/C=C(\C)[C@@H](O)[C@@H](OC)C(=O)[C@H](C)C[C@H](C)\C=C/C=C/C=C/1C | 10 nM (inactive) | 64 AU (inactive) | – | – | – | – | – | – | – | –
2 | OC[C@@H](O)C(O)[C@@H](O)CO (some centres undefined) | – | 88 AU (inactive) | – | – | – | – | – | – | – | –
3 | O=C(O)C1=C(CSc2nnnn2CS(=O)(=O)O)CS[C@@H]2[C@H](NC(=O)[C@H](O)c3ccccc3)C(=O)N12 | 10 nM (inactive) | 84 AU (inactive) | – | – | – | – | – | – | – | –
4 | O[C@H]1[C@H](O)[C@@H](O)C2OC[C@H]1O2 | – | 60 AU (inactive) | – | – | – | – | – | – | – | –
5 | CC1(C)S[C@@H]2[C@H](N3C(=O)[C@@H](c4ccccc4)NC3(C)C)C(=O)N2[C@H]1C(=O)O | 10 nM (inactive) | 40 AU (inactive) | – | – | – | – | – | – | – | –
6 | O=c1c(O)c(-c2ccc(O)cc2)oc2ccccc12 | – | 76 AU (inactive) | – | – | – | – | – | – | – | –
7 | CC(=O)OCC(=O)[C@@]12OC(C)(C)O[C@@H]1C[C@H]1C3C[C@H](F)C4=CC(=O)C=CC4(C)[C@@]3(F)[C@@H](O)C[C@@]12C (some centres undefined) | – | – | -2.33 | 1.28 | 14.3 | 0.88 | 85.9 | 13.8 | 2 | 0.953
8 | CC(Oc1ccccc1)C(=O)NC1C(=O)N2C(C(=O)O)C(C)(C)S[C@H]12 (some centres undefined) | – | – | 11.5 | 1.28 | -11.5 | 0.66 | 83.6 | 4.57 | 2 | 1.04
9 | COc1ccc2c(c1OC)C(=O)O[C@H]2[C@@H]1c2ccccc2CCN1C | – | – | 69.2 | 1.08 | -8.02 | 0.71 | 72.2 | -0.43 | 2 | 19
10 | NC[C@@H]1O[C@H](OC2[C@@H](O)[C@H](O[C@@H]3[C@H](N)[C@@H](O)C[C@H](N)[C@H]3O[C@H]3O[C@H](CO)[C@@H](O)[C@H](O)[C@H]3N)O[C@@H]2CO)[C@H](N)[C@@H](O)[C@@H]1O (some centres undefined) | – | – | 25.1 | 0.88 | -2.53 | 1.33 | 16.8 | 21.4 | 2 | 0.564
11 | CC(=O)OCC(=O)[C@@]1(O)CC[C@H]2C3CCC4=CC(=O)CCC4(C)[C@@]3(F)[C@@H](O)CC21C (some centres undefined) | – | – | 9.6 | 1 | 20.3 | 0.71 | 88.9 | 7.44 | 2 | 1.14
12 | NCCNC(=O)c1ccc(Cl)cc1 | – | – | -45.7 | 1.23 | -2.85 | 1.14 | 66.7 | 11.9 | 2 | 1.48
13 | COC(=O)C(C)C[N+](C)(C)C (centres undefined) | – | – | -13.8 | 1.1 | -5.92 | 1.54 | 60.6 | 0.97 | 2 | 1.5
14 | NCC1CCC(N)C(OC2C(N)CC(N)C(OC3OC(CO)C(O)C(N)C3O)C2O)O1 (centres undefined) | – | – | -33.2 | 0.99 | -7.39 | 0.86 | 4.76 | 14.5 | 1.5 | 1.46
15 | CCN(CCCc1ccccc1)CCCc1ccccc1 (tested in a mixture with another compound) | – | – | 13.3 | 1.17 | -6.75 | 0.86 | 31.7 | 20.1 | 2 | 1.65
16 | CC12CCC(CC1=O)C2(C)C (centres undefined) | – | – | 15.1 | 1.08 | 1.05 | 1.24 | 43.2 | 5.12 | 2 | 1.49

Source: PubChem BioAssay
